Holding throughout (assay): NCI-60 one-dose screen, 48 h (100 = growth as untreated, 0 = no growth, -100 = all killed)
In one experiment the test system is NCI-H23 lung. As to conditions: 10 µM unless noted.
Another experiment has as its system NCI-H226 lung. Particulars: 10 µM unless noted.
A further experiment relates to NCI-H322M lung. As to conditions: 10 µM unless noted.
The next experiment deals with HOP-62 NSCLC. Particulars: 10 µM unless noted.
A further experiment deals with NCI-H460 lung. As to conditions: 10 µM unless noted.
In the next experiment the test system is HOP-92 NSCLC. Particulars: 10 µM unless noted.
Another experiment concerns NCI-H522 lung. As to conditions: 10 µM unless noted.
For a further experiment, the system named is A549/ATCC NSCLC. Particulars: 10 µM unless noted.
In the next experiment the test system is 786-0 renal. As to conditions: 10 µM unless noted.
A further experiment deals with COLO 205 colon. Particulars: 10 µM unless noted.
In another experiment the test system is DU-145 prostate. Particulars: 10 µM unless noted.
A further experiment relates to MALME-3M melanoma. Particulars: 10 µM unless noted.
The next experiment relates to MDA-MB-231 breast. As to conditions: 10 µM unless noted.
Another experiment deals with RXF 393 renal. As to conditions: 10 µM unless noted.
The subject of the next experiment is SF-268 CNS. Particulars: 10 µM unless noted.
For another experiment, the system named is SF-295 CNS. As to conditions: 10 µM unless noted.
Another experiment has as its system SF-539 CNS. Particulars: 10 µM unless noted.
Another experiment has as its system UACC-257 melanoma. Particulars: 10 µM.
The next experiment concerns M14 melanoma. Particulars: 10 µM unless noted.

This is part of a sample that, as a whole, favours compounds with a hit. Of some 83,000 tested, about 20% had one in any assay.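 In brief: 96-well plates, 48 h treatment, single concentration, percent growth endpoint.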 A number with no mark means an inactive call. Activity calls are given as the source filed them. How the source made its calls: active means growth percent below 10; inactive means the rest.

On to `COc1ccc(/C(C)=C(\c2ccc(Cl)cc2)c2ccc(OCCN)cc2)cc1`, for which the growth is 82.2% in the experiment with NCI-H23 lung; 92% in the experiment on NCI-H226 lung; 79.3% in the experiment with NCI-H322M lung; 106% in the experiment with HOP-62 NSCLC; 60.8% in the experiment with NCI-H460 lung; 61.6% with HOP-92 NSCLC. In addition, the growth in the experiment with NCI-H522 lung is 102%; with A549/ATCC NSCLC it was 88.9%; in the experiment on 786-0 renal, 81.7%; in the experiment on COLO 205 colon, 32.6%; with DU-145 prostate it was 87.2%; in the experiment on MALME-3M melanoma, 83%. Also, the growth with MDA-MB-231 breast was 67.1%; in the experiment on RXF 393 renal it was 68.3%; in the experiment with SF-268 CNS, 89.4%; in the experiment with SF-295 CNS, 103%; in the experiment with SF-539 CNS, 90%; with UACC-257 melanoma, 94.7%. Also, the growth in the experiment with M14 melanoma was 81.4%.

`C=C(C)C(=O)O[C@H]1C[C@@]2(C)OC(=CC2=O)/C(C)=C\[C@H]2OC(=O)C(=C)[C@H]12`: the growth was -2.39% (active) with NCI-H23 lung; -1.67% (active) in the experiment on NCI-H226 lung; 79.9% in the experiment with NCI-H322M lung; 58.8% with HOP-62 NSCLC; 13.3% with NCI-H460 lung; -22% (active) in the experiment with HOP-92 NSCLC. Besides, the growth was -72% (active) in the experiment on NCI-H522 lung; 58.5% in the experiment on A549/ATCC NSCLC; -71.3% (active) in the experiment on 786-0 renal; -50.1% (active) in the experiment with COLO 205 colon; -3.72% (active) in the experiment on DU-145 prostate; 6.62% (active) with MALME-3M melanoma. Besides, the growth was -33.3% (active) in the experiment on MDA-MB-231 breast; -53.7% (active) in the experiment on RXF 393 renal; 7.51% (active) with SF-268 CNS; 42.1% in the experiment on SF-295 CNS; -54.6% (active) in the experiment with SF-539 CNS; -26.3% (active) in the experiment with UACC-257 melanoma. Moreover, in the experiment on M14 melanoma, the growth was -37% (active).

Turning to `N#Cc1ccc(S(=O)(=O)Nc2ccc(-c3cnc(N)[nH]3)cc2)cc1`, the growth in the experiment with NCI-H23 lung was 99.1%; with NCI-H226 lung, 96.4%; with NCI-H322M lung, 97.4%; in the experiment on HOP-62 NSCLC, 105%; in the experiment with NCI-H460 lung, 103%; in the experiment on HOP-92 NSCLC it was 100%. Besides, the growth in the experiment with NCI-H522 lung is 94%; in the experiment with A549/ATCC NSCLC it was 98.4%; in the experiment with 786-0 renal, 100%; in the experiment with COLO 205 colon, 105%; in the experiment on DU-145 prostate, 107%; in the experiment on MALME-3M melanoma, 98%. The growth in the experiment with MDA-MB-231 breast is 100%; with RXF 393 renal, 102%; in the experiment with SF-268 CNS, 105%; with SF-295 CNS, 96.9%; in the experiment with SF-539 CNS it was 98.7%; in the experiment with UACC-257 melanoma, 98.2%. In the experiment with M14 melanoma, the growth was 99.9%.

With `COc1ccc(-c2no[n+]([O-])c2Nc2ccccc2Br)cc1`, the growth with NCI-H23 lung is 91.8%; with NCI-H226 lung it was -13% (active); in the experiment with NCI-H322M lung, 96.8%; with HOP-62 NSCLC, 84.5%; with NCI-H460 lung, 101%; in the experiment on HOP-92 NSCLC it was 73%. The growth in the experiment on NCI-H522 lung is 81.4%; in the experiment with A549/ATCC NSCLC, 102%; in the experiment on 786-0 renal, 106%; in the experiment with COLO 205 colon, 107%; in the experiment with DU-145 prostate, 106%; with MALME-3M melanoma it was 88%. The growth in the experiment with MDA-MB-231 breast was 81.5%; with RXF 393 renal it was 102%; with SF-268 CNS, 92.4%; in the experiment with SF-295 CNS, 106%; in the experiment on SF-539 CNS it was 93.9%; with M14 melanoma, 89.3%.

For `COc1ccc([C@@H]2[C@@H](O)C(=O)N2c2cc(OC)c(OC)c(OC)c2)cc1`, the growth in the experiment on NCI-H23 lung is 25.6%; in the experiment with NCI-H226 lung, -7.75% (active); in the experiment with NCI-H322M lung, 43.1%; in the experiment on HOP-62 NSCLC, 22.7%; with NCI-H460 lung it was 3.07% (active); in the experiment with HOP-92 NSCLC, -1.78% (active). Besides, the growth in the experiment with NCI-H522 lung was -21.2% (active); in the experiment with A549/ATCC NSCLC, 23.3%; in the experiment with 786-0 renal, 19.2%; in the experiment on COLO 205 colon, -78.7% (active); in the experiment on DU-145 prostate it was 12.7%; with MALME-3M melanoma, 49.9%. The growth in the experiment on MDA-MB-231 breast is 30.4%; in the experiment with RXF 393 renal, 24%; in the experiment on SF-268 CNS it was 46.9%; in the experiment on SF-295 CNS, 19.8%; in the experiment with SF-539 CNS, -7.72% (active); with M14 melanoma, 12.5%.

On to `CC1OC(O[C@@H]2[C@H](O)C(CO)OC(O[C@H]3COC(O[C@H]4CC[C@]5(C)[C@H]6CC[C@]78OC[C@@]9(CCC(C)(C)C[C@H]97)[C@H](O)C[C@@]8(C)[C@]6(C)CC[C@H]5C4(C)C)[C@@H](OC4OC(CO)[C@@H](O)[C@@H](O)[C@@H]4O)[C@@H]3O)[C@H]2OC2OC[C@@H](O)[C@@H](O)[C@@H]2O)[C@@H](O)[C@@H](O)[C@H]1O` (stereo not given in full), for which the growth with NCI-H23 lung was -62.7% (active); with NCI-H226 lung it was -40% (active); in the experiment on NCI-H322M lung, -78.2% (active); in the experiment with HOP-62 NSCLC, -81% (active); in the experiment with NCI-H460 lung, -65.2% (active); in the experiment with HOP-92 NSCLC it was -39.3% (active). For the same molecule, the growth in the experiment on NCI-H522 lung was -72.4% (active); in the experiment on A549/ATCC NSCLC, -67.7% (active); in the experiment on 786-0 renal it was -80.9% (active); in the experiment with COLO 205 colon, -74.5% (active); with DU-145 prostate it was -79.7% (active); with MALME-3M melanoma, -70.6% (active). For the same molecule, the growth is -72.2% (active) in the experiment on MDA-MB-231 breast; -92% (active) in the experiment on RXF 393 renal; -65.9% (active) in the experiment with SF-268 CNS; -92.3% (active) with SF-295 CNS; -80.5% (active) in the experiment with SF-539 CNS; -76.2% (active) with UACC-257 melanoma. In the experiment on M14 melanoma, the growth is -80.7% (active).

Take `Clc1ccccc1/C=C/c1nn2c(-c3ccncc3)nnc2s1`: the growth is 99% in the experiment on NCI-H23 lung; 91% with NCI-H226 lung; 100% with NCI-H322M lung; 108% in the experiment on HOP-62 NSCLC; 102% in the experiment on NCI-H460 lung; 103% in the experiment on HOP-92 NSCLC. For the same molecule, the growth in the experiment with NCI-H522 lung is 101%; with A549/ATCC NSCLC, 106%; in the experiment on 786-0 renal, 96.9%; with COLO 205 colon, 115%; in the experiment with DU-145 prostate, 103%; in the experiment on MALME-3M melanoma, 100%. Further, the growth in the experiment with MDA-MB-231 breast was 101%; with RXF 393 renal, 109%; in the experiment with SF-268 CNS, 98.7%; with SF-295 CNS, 98%; with SF-539 CNS, 98.3%; in the experiment with UACC-257 melanoma it was 121%. The growth with M14 melanoma is 85.7%.

For `CC1OC(O[C@@H]2C(O)C(CO)OC(O[C@H]3COC(O[C@H]4CC[C@]5(C)[C@H]6CC[C@]78OC[C@@]9(CC[C@](C)(C=O)C[C@H]97)[C@H](O)C[C@@]8(C)[C@]6(C)CC[C@H]5C4(C)C)[C@@H](OC4OC(CO)[C@@H](O)[C@@H](O)[C@@H]4O)[C@@H]3O)[C@H]2OC2OC[C@@H](O)[C@@H](O)[C@@H]2O)[C@@H](O)[C@@H](O)[C@H]1O` (stereo not given in full), the growth with NCI-H23 lung was -15.2% (active); in the experiment with NCI-H226 lung, -47.5% (active); in the experiment on NCI-H322M lung it was -35.3% (active); in the experiment with HOP-62 NSCLC, -74.6% (active); with NCI-H460 lung, 74.1%; in the experiment with HOP-92 NSCLC it was 15.5%. The growth with NCI-H522 lung was -55.4% (active); in the experiment on A549/ATCC NSCLC, -63.3% (active); in the experiment on 786-0 renal it was -53% (active); in the experiment on COLO 205 colon it was -37.7% (active); in the experiment on DU-145 prostate, 41.8%; with MALME-3M melanoma, -69.7% (active). Moreover, the growth is -48.4% (active) with MDA-MB-231 breast; -36.2% (active) in the experiment with RXF 393 renal; -56.3% (active) in the experiment on SF-268 CNS; -59.2% (active) in the experiment with SF-295 CNS; 1.77% (active) with SF-539 CNS; -78% (active) in the experiment on UACC-257 melanoma. The growth in the experiment with M14 melanoma was -47.3% (active).

The values are drawn from PubChem BioAssay (NCI).
